# Results filed as inconclusive are left out. Entries that show only a call come without a potency. Unmarked numbers belong to inactive results. Calls of active or inactive are those of the source. Calls come from the whole dose curve; as a rule, active = well fitted cell-killing curve with a large enough effect; inconclusive = small, poorly fitted or top-dose-only effect, or effect the other way; inactive = no such curve, though single readings can be large or run the other way.
# What was measured:
# [1] = Viability qHTS for spleen associated tyrosine kinase inhibitor (SYKi) naive MV4-11 cells (AID 1963823); details: MV4-11 AML viability, CellTiter-Glo luminescence, 72 h; series mostly up to 45 µM; note: nearly all actives have a fitted effect of over 40% in size
# In short: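 Viability of MV4-11 AML cells lacking prior SYK inhibitor exposure is scored by CellTiter-Glo luminescence following 72 hr compound incubation at 37 C, 5% CO2, seeded at 500 cells per well.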
# [2] = Viability qHTS for spleen associated tyrosine kinase inhibitor (SYKi) drug resistant MV4-11 cells (AID 1963824); details: SYKi-resistant MV4-11 viability, CellTiter-Glo, 72 h; series mostly up to 45 µM; note: nearly all actives have a fitted effect of over 35% in size
# In short: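 SYK inhibitor-resistant MV4-11 AML cells, 500 per well, added to predispensed compounds and incubated 72 hr at 37 C, 5% CO2. Viability measured by CellTiter-Glo luminescence after 10 min at room temperature.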
# Potency is the fitted concentration of half-maximal effect.
Compound,Potency [1],Potency [2],viability (% of control) [1],"viability, % of control [2]"
O=C(CO)[C@@H](O)[C@H](O[C@@H]1O[C@H](CO)[C@H](O)[C@H](O)[C@H]1O)[C@H](O)CO,inactive,inactive,–,–
Cc1ccc(NS(=O)(=O)c2cc3c(cc2N[C@H](C)CO)NC(=O)CC3)cc1C,20.6 µM (active),14.6 µM (active),–,–
CCC(C)CC(=O)OC1C(=O)C(CO)=CC(O)C1C(C)C (stereo not drawn),2.59 µM (active),2.59 µM (active),–,–
CC(C)=CC/C=C(/C)[C@H]1CC[C@]2(C)[C@@H]1[C@H](O)CC1[C@@]3(C)CC[C@H](O)C(C)(C)[C@@H]3[C@@H](O[C@@H]3O[C@H](CO)[C@@H](O)[C@H](O)[C@H]3O[C@@H]3O[C@@H](C)[C@H](O)[C@@H](O)[C@H]3O)C[C@]12C (stereo partly drawn),inactive,inactive,–,–
CC1=CC(=O)CC(C)(C)[C@H]1/C=C/C(CO)O[C@@H]1O[C@H](CO)[C@@H](O)[C@H](O)[C@H]1O (stereo partly drawn),inactive,inactive,–,–
OC[C@@]1(O)CO[C@@H](OC[C@H]2O[C@@H](OCc3ccccc3)[C@H](O)[C@@H](O)[C@@H]2O)[C@@H]1O,inactive,inactive,–,–
Cn1nnc(-c2ccc(-c3ccc(N4C[C@H](COP(=O)(O)O)OC4=O)cc3F)cn2)n1,inactive,inactive,–,–
CN[C@H](CC(C)C)C(=O)N[C@H]1C(=O)N[C@@H](CC(N)=O)C(=O)N[C@H]2C(=O)N[C@H]3C(=O)N[C@H](C(=O)N[C@H](C(=O)O)c4cc(O)cc(O)c4-c4cc3ccc4O)[C@H](O[C@H]3C[C@](C)(N)[C@@H](O)[C@H](C)O3)c3ccc(c(Cl)c3)Oc3cc2cc(c3O[C@@H]2O[C@H](CO)[C@@H](O)[C@H](O)[C@H]2O[C@H]2C[C@](C)(NCc3ccc(-c4ccc(Cl)cc4)cc3)[C@@H](O)[C@H](C)O2)Oc2ccc(cc2Cl)[C@H]1O,inactive,inactive,–,–
C[C@@H]1O[C@@H](O[C@H]2[C@H](O)[C@@H](O[C@@H]3O[C@H](CO)[C@@H](O)[C@H](O[C@@H]4O[C@H](CO)[C@@H](O)[C@H](O)[C@H]4O)[C@H]3O)[C@H](O[C@H]3CC[C@@]4(C)C(=CC[C@@H]5C4CC[C@@]4(C)C5C[C@@H]5OC6(CC[C@@](C)(CO[C@@H]7O[C@H](CO)[C@@H](O)[C@H](O)[C@H]7O)O6)[C@@H](C)[C@@H]54)C3)O[C@@H]2CO)[C@H](O)[C@H](O)[C@H]1OC1OC(CO)C(O)C(O)C1O (stereo partly drawn),–,–,77.4% [at 9.25 µM],109% [at 9.25 µM]
CC1(C)OC(=O)C(OCC2CC2)=C1c1ccc(S(C)(=O)=O)cc1,inactive,inactive,–,–
C[C@@H]1O[C@@H](O[C@H]2[C@@H]3C=CO[C@@H](O[C@@H]4O[C@H](CO)[C@@H](O)[C@H](O)[C@H]4O)[C@@H]3[C@@]3(CO)O[C@@H]23)[C@H](OC(=O)/C=C/c2ccc(O)c(O)c2)[C@H](O)[C@H]1O,inactive,inactive,–,–
Cn1cc(Nc2cnccc2C(=O)O)c2cccnc21,inactive,inactive,–,–
C=CCc1ccc(O[C@@H]2O[C@H](CO)[C@@H](O)[C@H](O)[C@H]2O)c(O[C@@H]2O[C@H](CO)[C@@H](O)[C@H](O)[C@H]2O)c1,inactive,inactive,–,–
CCC1=CC2CN(C1)Cc1c([nH]c3ccccc13)[C@@](C(=O)OC)(c1cc3c(cc1OC)N(C)[C@H]1[C@@](O)(C(=O)OC)[C@H](OC(C)=O)[C@]4(CC)C=CCN5CC[C@]31[C@@H]54)C2 (stereo partly drawn),0.0252 µM (active),0.0126 µM (active),–,–
CC(C)=CCCC1(C)/C=C/C(OC(=O)C=C(C)C)C(C)(O)/C=C/C(=O)/C(CO)=C\C1 (stereo not drawn),1.59 µM (active),2.52 µM (active),–,–
Nc1n[nH]c(N)c1N=Nc1ccc(O)cc1,9.2 µM (active),6.51 µM (active),–,–
COc1cc(CCC2=NN=C(NC(=O)c3ccc(N4C[C@@H](C)N[C@@H](C)C4)cc3)C2)cc(OC)c1,0.461 µM (active),1.46 µM (active),–,–
CC1CCC2C(C(=O)O)=CC3C(O)C(C)(C)CC123 (stereo not drawn),inactive,inactive,–,–
CC1=C2[C@@H]([C@H](C)CC[C@H]2/C=C(\C)C(=O)O)[C@H](O)C1,inactive,inactive,–,–
C=C1[C@@H](C2=CC(=O)OC2)CC[C@@]2(O)[C@@H]1CC1[C@H]2CC[C@@H]2C[C@@H](O[C@H]3O[C@@H](C)[C@@H](O[C@@H]4O[C@H](CO[C@@H]5O[C@H](CO)[C@@H](O)[C@H](O)[C@H]5O)[C@@H](O)[C@H](O)[C@H]4O)[C@H](OC)[C@H]3O)CC[C@]12C (stereo partly drawn),2.19 µM (active),1.55 µM (active),–,–
O=C(O[C@@H]1O[C@H](CO)[C@@H](O)[C@H](O)[C@H]1O)c1c(O)cc(O)cc1/C=C/c1ccccc1,inactive,inactive,–,–
CC(=O)OC[C@]12[C@@H](OC(=O)c3ccoc3)C[C@@H]3[C@@H](OC(C)=O)[C@]1(OC3(C)C)[C@@](C)(O)C[C@H](OC(=O)c1ccoc1)[C@@H]2OC(=O)c1ccoc1,inactive,inactive,–,–
CCC[C@@]1(CCc2ccccc2)CC(O)=C([C@H](CC)c2cccc(NS(=O)(=O)c3ccc(C(F)(F)F)cn3)c2)C(=O)O1,20.6 µM (active),23.1 µM (active),–,–
CCOc1ncc(S(=O)(=O)N2CCN(CC)CC2)cc1-c1nc2c(CC)n(CCOC)nc2c(=O)[nH]1,inactive,inactive,–,–
CNC(=O)[C@H]1O[C@@H](n2cnc3c(NCc4ccc(N)c(I)c4)ncnc32)[C@H](O)[C@@H]1O,–,–,77.1% [at 9.25 µM],80.4% [at 9.25 µM]
O=C(O)CCc1c(C(=O)O)[nH]c2cc(Cl)cc(Cl)c12,inactive,inactive,–,–
COc1cc2c(NC3CCN(C(C)C)CC3)nc(N3CCC(F)(F)CC3)nc2cc1OCCCN1CCCC1,5.17 µM (active),2.91 µM (active),–,–
CC1=CC(=O)CC(C)(CO[C@@H]2O[C@H](CO)[C@@H](O)[C@H](O)[C@H]2O)C1(O)/C=C/C(C)=C/C(=O)O (stereo partly drawn),inactive,inactive,–,–
COC1CC(O[C@H]2CC[C@@]3(C)C(=CC[C@]4(O)C3[C@H](OC(C)=O)[C@@H](OC(=O)c3ccccc3)[C@]3(C)[C@@H](C(C)=O)CC[C@@]34O)C2)OC(C)C1OC1CC(OC)C(OC2CC(OC)C(OC3OC(C)C(OC4OC(CO)C(O)C(O)C4O)C(OC)C3O)C(C)O2)C(C)O1 (stereo partly drawn),–,–,74.5% [at 9.25 µM],66.2% [at 9.25 µM]

# Source: PubChem BioAssay (NCATS)
